Assay results published in PubChem BioAssay AID1159580 (chemical genetic matrix, 2015).
Where “and” joins values, the source holds several entries; their conditions need not be identical. Identical values can stand only once. In all, about 5,500 compounds went through this assay and about 2,000 (36%) were called active. About 18% were inconclusive and are not listed. Rule as the data show it: active = normalized growth mostly below about 0.91 (no sharp cut-off); inconclusive = no clear call, values can overlap the other calls; inactive = mostly above about 0.92. This is one part of the list.

Experiment: chemical genetic growth profiling, strain panel (AID 1159580);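 also: tested at 20 µM; growth read once vehicle control cultures reached saturation at 30 °C; 1 = growth at the plate median or of vehicle wells; lower values mean less growth of the strain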
Settings: S. cerevisiae deletion strains, growth OD

Measured: normalized growth

C[n+]1ccccc1/C=N/O
inactive: locus YAL013W, strain DEP1, active compounds read low 1.01 | locus YAL021C, strain ccr4, active compounds read low 0.99 | locus YAL026C, strain drs2, active compounds read low 1.02 | locus YAL030W, strain snc1, active compounds read low 1 | locus YBL061C, strain skt5, active compounds read low 0.992 | locus YBR009C, strain hhf1, active compounds read low 1.03 | locus YBR021W, strain FUR4, active compounds read low 0.985 | locus YBR023C, strain chs3, active compounds read low 0.995 | locus YBR171W, strain sec66, active compounds read low 1 | locus YBR229C, strain ROT2, active compounds read low 1.01 | locus YBR231C, strain swc5, active compounds read low 1.02 | locus YBR279W, strain paf1, active compounds read low 1.01 | locus YCL011C, strain gbp2, active compounds read low 1.01 | locus YCL016C, strain dcc1, active compounds read low 1.01 | locus YCL029C, strain bik1, active compounds read low 1.01 | locus YCL069W, strain vba3, active compounds read low 1 | locus YCR088W, strain abp1, active compounds read low 1 | locus YDL005C, strain med2, active compounds read low 0.986 | locus YDL035C, strain GPR1, active compounds read low 1.01 | locus YDL040C, strain nat1, active compounds read low 1.01 | locus YDL074C, strain BRE1, active compounds read low 1 | locus YDL101C, strain DUN1, active compounds read low 1.01 | locus YDL134C, strain PPH21, active compounds read low 0.997 | locus YDL185W, strain tfp1, active compounds read low 0.999 | locus YDL192W, strain arf1, active compounds read low 1 | locus YDR001C, strain nth1, active compounds read low 0.997 | locus YDR069C, strain doa4, active compounds read low 1.02 | locus YDR101C, strain arx1, active compounds read low 1 | locus YDR137W, strain rgp1, active compounds read low 1.01 | locus YDR150W, strain NUM1, active compounds read low 1.01 | locus YDR159W, strain sac3, active compounds read low 0.967 | locus YDR162C, strain NBP2, active compounds read low 1.01 | locus YDR195W, strain ref2 0.999 | locus YDR297W, strain sur2, active compounds read low 1.01 | locus YDR318W, strain mcm21, active compounds read low 0.994 | locus YDR334W, strain swr1, active compounds read low 1 | locus YDR335W, strain msn5, active compounds read low 1.01 | locus YDR388W, active compounds read low 0.996 | locus YDR392W, strain spt3, active compounds read low 0.918 | locus YDR502C, strain sam2, active compounds read low 1 | locus YEL003W, strain gim4, active compounds read low 1.01 | locus YEL037C, strain rad23, active compounds read low 0.998 | locus YEL061C, strain CIN8 (second series), active compounds read low 1.02 | locus YEL061C, strain CIN8, active compounds read low 1.01 | locus YER015W, strain faa2, active compounds read low 1.01 | locus YER016W, strain bim1, active compounds read low 0.991 | locus YER110C, active compounds read low 1.01 | locus YER111C, strain swi4, active compounds read low 1 | locus YER155C, strain BEM2 (second series), active compounds read low 1.02 | locus YER155C, strain BEM2, active compounds read low 0.998 | locus YER167W, strain BCK2, active compounds read low 1.01 | locus YFR010W, strain ubp6, active compounds read low 1.02 | locus YGL078C, strain dbp3, active compounds read low 1.02 | locus YGL086W, strain mad1, active compounds read low 1.01 | locus YGL167C, strain pmr1, active compounds read low 1.01 | locus YGL173C, strain kem1, active compounds read low 0.991 | locus YGL227W, strain vid30, active compounds read low 0.994 | locus YGL240W, strain doc1, active compounds read low 0.993 | locus YGL248W, strain PDE1, active compounds read low 1.01 | locus YGL253W, strain hxk2, active compounds read low 1.02 | locus YGR078C, strain PAC10, active compounds read low 1.01 | locus YGR135W, strain pre9, active compounds read low 1.01 | locus YGR229C, strain SMI1, active compounds read low 1.02 | locus YGR252W, strain gcn5, active compounds read low 0.954 | locus YHR013C, strain ard1, active compounds read low 0.982 | locus YHR027C, strain rpn1, active compounds read low 1 | locus YHR030C, strain SLT2, active compounds read low 1.01 and 1 | locus YHR079C, strain IRE1 (second series), active compounds read low 0.995 | locus YHR079C, strain IRE1, active compounds read low 0.997 | locus YHR094C, strain hxt1, active compounds read low 1 | locus YHR129C, strain ARP1, active compounds read low 1.01 | locus YHR142W, strain chs7, active compounds read low 1.02 | locus YHR200W, strain rpn10, active compounds read low 0.99 | locus YIL066C, strain RNR3, active compounds read low 1.01 | locus YIL073C, strain SPO22, active compounds read low 0.996 | locus YIL125W, strain kgd1, active compounds read low 0.985 | locus YIR030C, strain dcg1, active compounds read low 1.01 | locus YJL092W, strain hpr5, active compounds read low 1.01 | locus YJL095W, strain BCK1 (second series), active compounds read low 0.99 | locus YJL095W, strain BCK1, active compounds read low 1.01 | locus YJL115W, strain asf1, active compounds read low 1.01 | locus YJL129C, strain trk1, active compounds read low 1.01 | locus YJL134W, strain LCB3, active compounds read low 1.01 | locus YJL154C, strain vps35, active compounds read low 1.02 | locus YJL164C, strain tpk1, active compounds read low 1 | locus YJL166W, strain qcr8, active compounds read low 1.01 | locus YJL168C, strain set2, active compounds read low 0.995 | locus YJL187C, strain SWE1 (second series), active compounds read low 1.01 | locus YJR043C, strain POL32, active compounds read low 0.995
